Assay results from PubChem BioAssay.
A number with no mark means an inactive call. Calls of active or inactive are those of the source.

Experiment: PSAC antagonists in infected red cells, primary screen, cell-based, P. falciparum Indochina, OD700, 2 h (AID 1155);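 further: lysis reports solute entry through the parasite surface anion channel PSAC; channel blockers reduce lysis of infected cells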
Details: P. falciparum Indochina infected erythrocytes, osmotic lysis OD700; higher = more signal, called active from +8 up or from −8 down

| Structure (SMILES) | z-score |
| --- | --- |
| COC(=O)Cn1c(C(=O)N(C)C)cc2c1C[C@H]1CN(C(=O)c3ccccc3)[C@@](Cc3ccc(F)cc3)(C(=O)OC)[C@@H]21 | 0.238 |
| O=C1C[C@@](C(=O)NCCN2CCOCC2)(c2ccc([N+](=O)[O-])cc2)[C@@H](c2ccc(CO)cc2I)N1C1CCCCC1 | 1.59 |
| C=CCN1Cc2ccccc2[C@H]2OC(c3ccc(OCCCO)cc3)=N[C@@]2(CC=C)C1=O | 25.7 (active) |
| O=C1c2ccccc2[C@](Cc2ccccc2I)(C(=O)NCC(F)(F)F)[C@H](c2ccc(CO)cc2)N1C1CCCCC1 | 0.605 |
| COc1ccc(C(O)C2C=CC3C(=O)N(c4ccccc4)C(=O)C3N2Nc2ccc([N+](=O)[O-])cc2)cc1 (configuration not stated) | 2.49 |
| COCCOC(=O)N1C(=O)[C@@]2(c3cc(C#CCC(C(=O)OC)C(=O)OC)ccc31)[C@H](C(=O)N1CCc3cc(OC)c(OC)cc3C1)[C@H]1C(=O)O[C@H](c3ccccc3)[C@H](c3ccccc3)N1[C@@H]2c1ccc(OCCO)cc1 | 2.73 |

Experiment: osmotic lysis modulators in infected erythrocytes, primary screen, PSAC antagonist project, cell-based, P. falciparum Indochina, OD700, 3 h (AID 1156)
Details: higher = more signal, called active from +8 up or from −8 down

| Structure (SMILES) | z-score |
| --- | --- |
| COc1ccc([Si](C)(C)[C@H]2[C@H](CCO)O[C@@]3(C(=O)N(Cc4cccc(N5C(=O)COc6ccccc65)c4)c4ccccc43)[C@@H]2C)cc1 | 1.7 |
| CC(C)(C)OC(=O)CC[C@@]1(C(=O)NCc2ccccc2)N=C(c2ccc(OCCCO)cc2)O[C@@H]1c1ccccc1N=[N+]=[N-] | 4.99 |
| CN(C)CCCNC(=O)[C@@]1(c2ccc([N+](=O)[O-])cc2)CC(=O)N(CC23CC4CC(CC(C4)C2)C3)[C@@H]1c1ccc(CO)cc1I | -8.44 (active) |
| C=C[C@@H](OC)[C@H](OC(=O)Nc1ccc(SC)cc1)c1ccc(O)c(F)c1 | 2.98 |
| CCC(CC)C(O)C1C=CC2C(=O)N(c3ccccc3)C(=O)C2N1Nc1ccc(C(C)C)cc1 (configuration not stated) | 0.741 |
| COC(=O)[C@@]1(Cc2ccc(F)cc2)[C@H]2c3cc(C(=O)N(C)C)n(CCc4ccc(O)c(OC)c4)c3C[C@H]2CN1C(=O)c1ccccc1 | -0.722 |
| CC(C)[Si](C#CCCCC#N)(O[C@H](c1ccccc1)c1cn([C@H](CO)Cc2ccccc2)nn1)C(C)C | -0.138 |
| Cc1cc(C)c(C(O)C2C=CC3C(=O)NC(=O)C3N2Nc2ccc(Cl)cc2Cl)c(C)c1 (configuration not stated) | -1.55 |
| CCOc1cc(C(O)C2C=CC3C(=O)N(C)C(=O)C3N2Nc2ccccc2)ccc1O (configuration not stated) | 0.42 |
| O=C1O[C@H](c2ccccc2)[C@H](c2ccccc2)N2[C@H]1[C@@H](C(=O)Nc1nc3ccccc3s1)[C@]1(C(=O)Nc3ccc(C#CCCO)cc31)[C@H]2c1ccc(O)cc1 | -5.42 |
| CC(C)OC(=O)C=C1C[C@@H](c2ccc(C(F)(F)F)cc2)O[C@@H](c2ccc(C(F)(F)F)cc2)O1 | -0.101 |
| CN(C)C(=O)[C@]1(CCS(=O)(=O)c2ccccc2)N=C(c2ccc(OCCCO)cc2)O[C@@H]1c1ccccc1N=[N+]=[N-] | 2.03 |
| C=CCOC(=O)[C@H]1[C@@H]2C(=O)O[C@@H](c3ccccc3)[C@@H](c3ccccc3)N2[C@@H](c2ccc(OCCOC(=O)[C@H]3C[C@H]4C(=O)N[C@@H](CCCCNC(C)=O)C(=O)N4[C@H]3c3ccc(O)cc3)cc2)[C@]12C(=O)Nc1ccccc12 | -0.821 |
| CC(CO)N1C(=O)[C@@H]2[C@H]3C(=O)OCC=C[C@H]3OC23C=CCN(Cc2ccccc2)C(=O)[C@@H]13 (some centres not stated) | -0.355 |
| COCCOC(=O)N1C(=O)[C@@]2(c3cc(C#Cc4ccc(OC)cc4)ccc31)[C@H](C(=O)Nc1nc3ccccc3s1)[C@H]1C(=O)O[C@H](c3ccccc3)[C@H](c3ccccc3)N1[C@@H]2c1ccc(O)cc1 | 1.2 |
| O=C1OCCC=C[C@H]2OC34C=CCN(Cn5nnc6ccccc65)C(=O)[C@H]3N(CCCCCCO)C(=O)[C@@H]4C12 (some centres not stated) | 0.946 |
| CN(C)C(=O)[C@@]1(CCS(=O)(=O)c2ccccc2)N=C(c2ccc(OCCCO)cc2)O[C@H]1c1ccccc1 | 0.873 |
| CCCCN1CC=CC23O[C@@H]4/C=C\CCC(C)OC(=O)C4[C@H]2C(=O)N(C(CO)C(C)C)[C@@H]3C1=O (some centres not stated) | 0.826 |

| Structure (SMILES) | z-score |
| --- | --- |
| COC(=O)[C@H](Cc1ccccc1)N1CC(/C=C/C2CC2)=C[C@H]1[C@H](O)Cc1ccccc1 | -0.377 |
| CCCCCCc1nc(C2CC2)cc2c1[Si](C(C)C)(C(C)C)OC2 | 0.981 |
| Cc1ccc(S[C@]2(C(=O)NCC(F)(F)F)CC(=O)N(C3CCCCC3)[C@@H]2c2ccc(CO)cc2I)cc1 | -0.178 |
| CCCC[C@@H]1C[C@H]1[C@@H](NC(=O)Cc1ccccc1)c1ccc(-c2ccccc2)cc1 | 0.249 |
| COC(=O)[C@@]1(Cc2ccc(OC)cc2)[C@H]2c3cc(C(=O)N(C)C)n(Cc4ccc(Cl)c(C(F)(F)F)c4)c3C[C@H]2CN1C(=O)c1ccccc1 | 1.01 |
| C=C(C)C1CCC(C(O)C2C=CC3C(=O)N(C)C(=O)C3N2N2CCCCC2)CC1 (configuration not stated) | 0.302 |
| COCCOC(=O)N1C(=O)[C@@]2(c3cc(C#CCNC(N)=O)ccc31)[C@H](C(=O)N1CCc3cc(OC)c(OC)cc3C1)[C@H]1C(=O)O[C@H](c3ccccc3)[C@H](c3ccccc3)N1[C@@H]2c1ccccc1OCCO | 0.435 |
| O=C1OCCC/C=C\[C@H]2OC34C=CCN(CCN5CCOCC5)C(=O)[C@H]3N(CCCCCCO)C(=O)[C@@H]4C12 (some centres not stated) | 0.752 |
| C#CCN([C@@H](Cc1ccc(O)cc1)C(=O)OC)[C@@H](/C=C/C1CC1)[C@H](O)Cc1ccccc1 | -0.824 |
| O=C1O[C@@H](c2ccccc2)[C@@H](c2ccccc2)N2[C@@H](c3ccccc3OCCO)[C@]3(C(=O)Nc4ccc(C#CCCO)cc43)[C@@H](C(=O)N3CCCCCCC3)[C@H]12 | 0.352 |
| CCOC(=O)C1=C[C@@H](c2ccccc2)N(S(=O)(=O)c2ccc(C)cc2)[C@H]1c1ccccc1Cl | -0.0415 |
| CCCNC(=O)[C@@]1(c2ccc([N+](=O)[O-])cc2)CC(=O)N(C2CCCCC2)[C@@H]1c1ccc(CO)cc1 | 1.21 |
| COC(=O)Cn1c(C(=O)N(C)C)cc2c1C[C@H]1CN(C(=O)c3ccccc3)[C@@](Cc3ccc(F)cc3)(C(=O)OC)[C@@H]21 | 0.13 |
| O=C1C[C@@](C(=O)NCCN2CCOCC2)(c2ccc([N+](=O)[O-])cc2)[C@@H](c2ccc(CO)cc2I)N1C1CCCCC1 | 2.94 |
| C=CCN1Cc2ccccc2[C@H]2OC(c3ccc(OCCCO)cc3)=N[C@@]2(CC=C)C1=O | 1.97 |
| O=C1c2ccccc2[C@](Cc2ccccc2I)(C(=O)NCC(F)(F)F)[C@H](c2ccc(CO)cc2)N1C1CCCCC1 | 2 |
| COc1ccc(C(O)C2C=CC3C(=O)N(c4ccccc4)C(=O)C3N2Nc2ccc([N+](=O)[O-])cc2)cc1 (configuration not stated) | 0.547 |
| COCCOC(=O)N1C(=O)[C@@]2(c3cc(C#CCC(C(=O)OC)C(=O)OC)ccc31)[C@H](C(=O)N1CCc3cc(OC)c(OC)cc3C1)[C@H]1C(=O)O[C@H](c3ccccc3)[C@H](c3ccccc3)N1[C@@H]2c1ccc(OCCO)cc1 | 0.57 |
